# Source: PubChem BioAssay (NCI)
# Compounds without any hit were thinned out: in the full panel of roughly 83,000, 20% have a hit.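 The endpoint reported here, percent growth, reads 100 for growth as untreated, 0 for no net growth and -100 for all cells dead.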 A number with no mark means an inactive call. Calls of active or inactive are those of the source. How the source made its calls: active means growth percent below 10; inactive means the rest.
# What was measured:
# Test in all cases: NCI-60 one-dose screen, 48 h (100 = growth as untreated, 0 = no growth, -100 = all killed)
# Conditions in all cases: 10 µM unless noted
# DU-145 prostate = system: DU-145 prostate
# K-562 leukemia = system: K-562 leukemia
# MALME-3M melanoma = system: MALME-3M melanoma
# MDA-MB-231 breast = system: MDA-MB-231 breast
# RXF 393 renal = system: RXF 393 renal
# SF-268 CNS = system: SF-268 CNS
# SF-295 CNS = system: SF-295 CNS
# SF-539 CNS = system: SF-539 CNS
# UACC-257 melanoma = system: UACC-257 melanoma
# M14 melanoma = system: M14 melanoma
Structure (SMILES),growth (DU-145 prostate),growth (K-562 leukemia),growth (MALME-3M melanoma),growth (MDA-MB-231 breast),growth (RXF 393 renal),growth (SF-268 CNS),growth (SF-295 CNS),growth (SF-539 CNS),growth (UACC-257 melanoma),growth (M14 melanoma)
CCN(CC)C(=O)CC1=C(C)/C(=C/c2[nH]c(-c3ccc[nH]3)cc2OC)N=C1C,34.8%,6.08% (active),1.07% (active),-0.929% (active),35.9%,21.7%,-51.6% (active),20.6%,5.68% (active),-55.8% (active)
O=C(O)CCCCCCCCCCN1C(=O)/C(=C2/C(=O)N(CC(=O)O)c3ccc(Br)cc32)SC1=S,106%,69.6%,96.9%,92.3%,113%,96.9%,103%,104%,97.9%,96.3%
c1cc(OCCN2CCCCC2)ccc1CNc1ccc2nc(CCC3CCCCC3)[nH]c2c1,59.9%,-1.42% (active),-85.9% (active),9.11% (active),11.9%,57.6%,-38.6% (active),-73.3% (active),-75% (active),-75% (active)
CCOC(=O)c1c(NC(=O)c2ccccc2)sc2c3c(ccc12)OCN(C)C3,11.6%,-53.3% (active),-89.2% (active),-74.7% (active),-73% (active),9.19% (active),-76.8% (active),-43.7% (active),-62.2% (active),-74.2% (active)
CC(=O)c1sc(-c2ccc(F)cc2)cc1O,97.7%,88.5%,99%,127%,111%,97.2%,105%,114%,100%,95.1%
O=C(/C=C/c1cccc(Oc2ccccc2)c1)c1ccc(Nc2nc(Nc3ccc(F)cc3)nc(Nc3ccc(Cl)cc3)n2)cc1,117%,11.5%,90.4%,108%,96.6%,99.9%,104%,116%,109%,106%
Clc1ccc(Nc2ncc(Cc3cccc(Cl)c3Cl)s2)cc1,102%,86.8%,96.7%,99.6%,93.3%,98.3%,100%,94.7%,96.6%,103%
NC(=O)c1ccccc1OCC(=O)Nc1ccc(Cl)c(Cl)c1,114%,91%,100%,96.1%,104%,107%,98.9%,85.1%,112%,111%
COCCn1cc(-c2nc(-c3cn(CCOC)c4ncccc34)cs2)c2cc(F)ccc21,86.1%,63.7%,95.3%,44.9%,86.5%,91.6%,74.7%,76.1%,69.5%,66.6%
N=C(N)c1ccc(OCCSCCOc2ccc(C(=N)N)cc2)cc1,71.7%,54.3%,52.2%,82.1%,105%,74.2%,-33.5% (active),76.5%,76.2%,75.3%
O=C1C=CC2(O)OC/C(=C\c3ccccc3)C(O)=C2C1=O (stereo not given),24.2%,5.02% (active),-37.8% (active),-22.4% (active),-64.7% (active),19.1%,74.8%,-38.8% (active),65.9%,27%
O=c1oc2c(cc1-c1ccccc1)c(=O)[nH]c1ccccc12,105%,89.2%,95.7%,96.8%,102%,100%,94.6%,106%,100%,99.7%
O=C1C(Cl)=C(Nc2ccccc2)C(=O)c2ccccc21,87.3%,-14.8% (active),-79.5% (active),-67.5% (active),-89.3% (active),-45.7% (active),90%,44.9%,-79% (active),-69.4% (active)
O=C1CCC(C(=O)N/N=C/c2cc(F)ccc2F)N1 (stereo not given),110%,97.1%,95.1%,111%,108%,97.2%,99.5%,101%,103%,104%
Cc1cc(O)cc(-c2nn(C)cc2-c2cc(N3CCOCC3)nc(-c3cccnc3)n2)c1,53.7%,21.6%,55.7%,53.2%,9.64% (active),44.8%,14.9%,-12.8% (active),61.3%,28.4%
O=C(Nc1cc(Cl)cc(Cl)c1)Oc1c(Cl)c(Cl)c(Cl)c(Cl)c1Cl,83.7%,41.4%,80.6%,77.8%,79.7%,77.3%,59.8%,76.8%,83.7%,87.3%
N#Cc1c(-c2ccccc2)nc2c(c(-c3ccccc3)nn2-c2ccccc2)c1-c1ccc(N2CCCCC2)cc1,103%,92.7%,98.6%,97.7%,115%,101%,97.9%,100%,93.3%,90.8%
FC(F)(F)c1[nH]ncc1-c1nc2ccc3[nH]ncc3c2c2c1CCCC2,6.89% (active),18.7%,8.51% (active),14.5%,-62.9% (active),8.87% (active),24.3%,-35.1% (active),17.6%,12.5%
COc1ccc(-c2nc3c(c(-c4ccc(Cl)cc4)nn3-c3ccccc3)c(-c3ccccc3)c2C#N)cc1,104%,100%,103%,111%,134%,106%,102%,103%,95.9%,92.3%
CN(C)CCCNC(=O)c1cncnc1Nc1ccc2c(ccn2Cc2cccc(F)c2)c1,97.8%,37.5%,81.9%,67.6%,70.9%,85.6%,106%,83.7%,84.4%,107%
COc1ccc(C(=O)Nc2ncc(Cc3ccc(Cl)cc3)s2)cc1,12.6%,7.71% (active),57.2%,31.3%,3.43% (active),44.8%,1.3% (active),-22.9% (active),46.8%,-29.4% (active)
CCN1CCN(CCNc2nccc(-c3c(-c4ccc(F)c(O)c4)nc4occn34)n2)S1(=O)=O,26.8%,10.3%,26.4%,73.2%,25.8%,28%,28.9%,75.9%,43.6%,21.6%
O=c1c2ccccc2n(C[C@H]2CO2)c2ccccc12,2.26% (active),8.2% (active),-74.3% (active),5.95% (active),-67.1% (active),-8.61% (active),5.39% (active),-22.1% (active),-10.1% (active),6.45% (active)
O=[N+]([O-])c1c(O)c(Cl)cc(Cl)c1Cl,113%,103%,96.5%,103%,104%,102%,97.9%,109%,108%,98.1%
CCOC(=O)CC[C@H](NC(=O)c1ccc(N(C)Cc2cnc3nc(N)nc(N)c3n2)c2ccccc12)C(=O)OCC,28.3%,18.8%,62.1%,59.4%,48.7%,32.9%,24.3%,26.1%,25.3%,23%
Fc1ccc(/C=C/[C@@H]2C[C@@H](F)CCO2)cc1,113%,64.2%,99.7%,98.2%,96.4%,104%,94.8%,103%,93.9%,85.5%
CCCCCc1ccc(S(=O)(=O)Nc2cc(-c3csc(NC(C)=O)n3)ccc2N2CCN(C)CC2)cc1,75.8%,-32.6% (active),-47.1% (active),51.8%,33.3%,72%,49.9%,61.6%,-21.9% (active),-52.4% (active)
